Sampled rows, rich in hits. Any-hit rate of the full collection: about 32%.
PostGolgi yeast – phenotypic screen on post-Golgi transport, primary screen; post-Golgi transport phenotypic cell assay; inhibition, % at 10 µM; 98,000 tested, 0.9% active; AID 739, 2007;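 also: yeast cells grown in 1536-well plates; yeast grown about 18 h at 30C before absorbance read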
PostGolgi ctrl – growth inhibition of yeast control strain, primary screen, counter-screen for post-Golgi transport modulator project | 98,000 tested, 5% active | inhibition, % at 10 µM | efflux-deficient yeast background strain, growth absorbance A615, 16 h
CYP2C19 inh – blockers of cytochrome P450 2C19 activity – biochemical, luminescence, ADME assay, primary screen; P33261; CYP2C19 Supersomes, luciferin-H EGE luminescence, 30 min; inhibition, % at 5 µM; 96,000 tested, 21% active; AID 778, 2007;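 active = CYP2C19 inhibition above a set limit at 5 µM in the primary screen, cut at about 50% in these data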;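 also: plate controls were negative control wells for no effect and 2.5 mM tranylcypromine positive control for full effect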
Target sequence (P33261 whole entry, looked up): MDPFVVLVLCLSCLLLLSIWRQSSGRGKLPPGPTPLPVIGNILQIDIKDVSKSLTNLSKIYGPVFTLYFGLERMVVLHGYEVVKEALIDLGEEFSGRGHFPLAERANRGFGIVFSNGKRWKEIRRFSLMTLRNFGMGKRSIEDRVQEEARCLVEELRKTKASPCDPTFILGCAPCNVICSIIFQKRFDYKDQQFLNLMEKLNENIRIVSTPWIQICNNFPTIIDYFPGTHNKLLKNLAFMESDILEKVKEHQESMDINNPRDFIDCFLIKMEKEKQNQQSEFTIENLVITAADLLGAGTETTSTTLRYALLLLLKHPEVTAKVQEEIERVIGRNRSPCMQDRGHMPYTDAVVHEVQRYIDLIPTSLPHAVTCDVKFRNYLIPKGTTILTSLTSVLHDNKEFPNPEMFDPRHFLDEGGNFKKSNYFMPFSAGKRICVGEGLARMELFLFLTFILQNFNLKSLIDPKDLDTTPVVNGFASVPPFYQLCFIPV
CYP2C9 inh – blockers of cytochrome P450 2C9 activity – biochemical, luminescence, ADME assay, primary screen | P11712 | CYP2C9 Supersomes, luciferin-H conversion | inhibition, % at 5 µM | 96,000 tested, 20% active | AID 777, 2007;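 active = blocking of liver enzyme CYP2C9 beyond about 50% at 5 µM, limit read from the data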
CYP2C9 act – human CYP2C9 activators, primary screen, biochemical, luminescence | Cytochrome P450 2C9 (Homo sapiens), P11712 | recombinant CYP2C9, luciferin-H conversion; stronger effect = higher value; factor 1 = untreated enzyme, 0 = blocked | activation factor at 5 µM | 96,000 tested, 1.4% active;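 active = activation factor of 2 or more for CYP2C9 at a 5 µM dose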;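 also: 0 = sulfaphenazole-blocked wells and 1 = vehicle-only wells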
CYP2C19 act – human CYP2C19 activators, primary screen, biochemical, luminescence | Cytochrome P450 2C19 (Homo sapiens), P33261 | recombinant CYP2C19, luciferin-H EGE luminescence; stronger effect = higher value; 0 = fully inhibited enzyme, 1 = untreated enzyme | activation factor at 5 µM | 96,000 tested, under 10 active | AID 1025, 2008;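 active = activation factor of at least 2 at 5 µM in the primary screen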;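 also: 0 = wells with 2.5 mM tranylcypromine and 1 = vehicle-only wells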
Active calls of the source: *; · = no result shown. Rule as the data show it, unless noted: active = inhibition above about 30%; inactive = the rest.

SMILES	PostGolgi yeast	PostGolgi ctrl	CYP2C19 inh	CYP2C9 inh	CYP2C9 act	CYP2C19 act
Cc1ccc(S(=O)(=O)N2CCOCC2)cc1C(=O)OCC(=O)N1c2ccccc2NC(=O)C1(C)C	-5	7	-17	20	0.8	1.2
COc1ccc(CNC(=O)COC(=O)C2=COCCO2)cc1	37*	10	39	8	0.9	0.6
Cc1csc(SCC(=O)NC23CC4CC(CC(C4)C2)C3)n1	3	9	33	6	0.9	0.7
CCOC(=O)c1cnn(-c2ccc(Cl)cc2)c1C1CCN(C(=O)OC(C)(C)C)CC1	-2	24	89*	85*	0.2	0.1
Clc1ccc(-c2nnc3n2CCCS3)cc1	-3	10	-11	-11	1.1	1.1
Cc1cc(Cl)ccc1OCC(=O)Nc1ccccc1N1CCOCC1	-5	23	91*	94*	0.1	0.1
CCOC(=O)CNC(=O)C(CC(C)C)NC(=O)C1CCCCC1 (configuration not stated)	-1	3	2	-12	1.1	1
S=C(NCc1ccco1)N1CCN(C(c2ccccc2)c2ccccc2)CC1	-5	27	35	72*	0.3	0.7
O=C1OCCC1Sc1nc2ccccc2s1 (configuration not stated)	4	-6	62*	-88	1.9	0.4
CCc1cccc2c(=O)c(C(=O)NCCN3CCOCC3)c[nH]c12	20	5	-14	-17	1.2	1.1
Cn1c(N)c(C(=O)COC(=O)C2(c3ccc(Cl)cc3)CCCC2)c(=O)n(C)c1=O	-1	6	58*	-13	1.1	0.4
Cc1noc(/C=C/c2ccco2)c1S(=O)(=O)N1CCC(C(=O)N2CCc3ccccc3C2)CC1	1	39*	35	73*	0.3	0.6
CCOc1ccccc1-n1c(COc2ccc(C)cc2)nnc1SCC(N)=O	-7	2	27	17	0.8	0.7
CCCCCCNC(=O)C(C(=O)OCC)C1CCCCC1 (configuration not stated)	-3	3	48	44	0.6	0.5
Cc1nn2c(-c3ccc(Cl)cc3)ccnc2c1-c1ccccc1	12	2	-6	-23	1.2	1.1
CC(C)(C)n1nnnc1C(c1ccncc1)N(Cc1ccccc1)Cc1ccco1 (configuration not stated)	17	23	74*	87*	0.1	0.3
CSc1nc(-c2ccco2)nn1C(=O)c1ccc(Cl)cc1	6	2	-7	-5	1.1	1.1
Cc1[nH]c(=O)[nH]c(=O)c1S(=O)(=O)Nc1ccc(Oc2ccccc2)cc1	7	5	92*	96*	0	0.1
Cc1ccccc1C(=O)Nc1cccc(NC(=O)c2ccc(-c3ccc(Br)cc3)o2)c1	5	5	18	56*	0.4	0.8
C1=C(C(c2nnnn2C2CCCCC2)N2CCCCC2)COc2ccccc21 (configuration not stated)	7	10	3	4	1	1
Clc1ccc(OCCSc2ncccn2)cc1	1	1	29	20	0.8	0.7
c1ccc(-n2c(SCc3ccncc3)nnc2-c2ccco2)cc1	0	-6	59*	76*	0.2	0.4
COc1ccccc1N1CCN(CC(=O)c2c(C)[nH]c3ccccc23)CC1	-7	-2	87*	-85	1.8	0.1
COc1ccc(-c2nc3ccc(N4CCCC4)cc3c(=O)[nH]2)cc1OC	6	13	-5	4	1	1
O=C(O)CCSc1nc(C(F)(F)F)cc(=O)n1-c1ccccc1	-14	30*	2	12	0.9	1
SMILES	PostGolgi yeast	PostGolgi ctrl	CYP2C19 inh	CYP2C9 inh	CYP2C9 act	CYP2C19 act
Cc1ccsc1C(=O)OCC(=O)NCc1ccc2c(c1)OCO2	-3	-4	60*	72*	0.3	0.4
CN1CCC(N(C)CC(=O)Nc2cccc(Oc3ccccc3)c2)CC1	-2	21	-22	-21	1.2	1.2
CCc1nnc(NC(=O)CSc2nnc(-c3ccccc3O)n2CC)s1	-4	4	76*	77*	0.2	0.2
CCOc1ccc(OCCN2C(=O)NC3(CCCc4ccccc43)C2=O)cc1 (configuration not stated)	11	13	18	45	0.6	0.8
Cc1cccc(Cn2cnc3c(nnn3Cc3ccccc3F)c2=O)c1	-6	17	52*	-183	2.8*	0.5
CCOC(=O)N1CCc2c(sc3nc4n(c(=O)c23)N=C(C)CS4)C1	0	8	6	24	0.8	0.9
O=C(COc1ncnc2ccccc12)NC1CCS(=O)(=O)C1 (configuration not stated)	-6	4	6	0	1	0.9
CNC(=O)CN1C(=O)C2C3C=CC(C3)C2C1=O (configuration not stated)	0	2	10	-15	1.2	0.9
Cc1[nH]nc2c1C(c1ccc(Cl)cc1)C(C#N)=C(N)O2 (configuration not stated)	-8	2	53*	43	0.6	0.5
CCOC(=O)c1ccc2nc(C(F)(F)F)[nH]c(=O)c2c1	-1	7	-10	60*	0.4	1.1
CC(=O)c1ccc(NC(=O)C2CCC(C)NC2=O)cc1 (configuration not stated)	0	17	-6	-7	1.1	1.1
COC(=O)C1=C(N)Oc2cc(C)n(Cc3cccnc3)c(=O)c2C1c1ccc(OC)c(OC)c1 (configuration not stated)	-1	3	46	48	0.5	0.5
Cc1cc(-c2nnc(-c3ccccc3)c(-c3ccccc3)n2)c(C)o1	13	-3	24	71*	0.3	0.8
COc1ccccc1NC(=O)CN(c1ccccc1F)S(C)(=O)=O	0	7	29	15	0.8	0.7
Cc1c(N=Cc2ccc(-c3ccc(Cl)cc3)o2)c(=O)n(-c2ccccc2)n1C	-3	-6	59*	18	0.8	0.4
CC12CC3CC(C)(C1)CC(C(=O)Nc1nn[nH]n1)(C3)C2	19	6	11	-2	1	0.9
CCN(CC)C(=O)Cn1cc(/C=C(\C#N)C(=O)N2CCN(c3ccccc3)CC2)c2ccccc21	-3	1	71*	56*	0.4	0.3
COc1ccccc1N1CCN(Cc2nc3ccccc3c(=O)n2CC(C)=O)CC1	0	5	13	44	0.6	0.9
Nc1[nH]nc2nc(N3CCOCC3)nc(-c3ccccc3)c12	3	5	4	2	1	1
O=C(NCc1ccccc1)c1cccc(COc2ccccc2Cl)c1	2	27	18	6	0.9	0.8
Cc1ccc(C)c(NC(=O)c2nnn(Cc3ccccc3C)c2N)c1	-4	33*	37	24	0.8	0.6
O=C(CCN1C(=O)c2ccccc2C1=O)N1CCN(C(=O)c2ccccc2)CC1	4	2	8	20	0.8	0.9
Cc1ccc(Cl)cc1N1CCN(C(=O)C2CCN(S(=O)(=O)c3cccnc3)CC2)CC1	-6	13	61*	55*	0.5	0.4
